Results filed as inconclusive are left out. A call without a number means that no potency is given here. Unmarked numbers belong to inactive results. Active and inactive are the calls of the source. Calls come from the whole dose curve; as a rule, active = well fitted inhibition curve with a large enough effect; inconclusive = small, poorly fitted or top-dose-only effect; inactive = flat fitted curve, though single readings scatter.
Potency is the fitted concentration of half-maximal effect.

This assay is described as follows: P-glycoprotein substrates identified in KB-8-5-11 adenocarcinoma cell line, qHTS therapeutic library screen (AID 1346987). Note: nearly all actives have a fitted effect of over 65% in size. Particulars: KB-8-5-11 (P-gp overexpressing) viability, CellTiter-Glo, 72 h; series mostly up to 44.5 µM. The method, boiled down: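 Luminescence from CellTiter-Glo, read 5 min after addition, quantified survival of KB-8-5-11 (P-gp-overexpressing) cells exposed to compounds for 72 h. AC50 was derived from concentration-response curves.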
For orientation: Quantitative high-throughput screening tests each substance at several concentrations.
`C=C(C)C1Cc2cc(C(=O)OC3OC(CO)C(O)C(O)C3O)ccc2O1` (centres undefined): the Potency result is “inactive”.

With `CCCCc1ccc(C(=O)Nc2cc(-c3ccc(Cl)cc3)nn2-c2ccc(Cl)cc2)cc1`, the Potency entry was “inactive”.

As for `C=CC(=O)Nc1cc(Nc2ncc(Cl)c(-c3c[nH]c4ccccc34)n2)c(OC)cc1N(C)CCN(C)C`, the Potency is 5.17 µM (active).

Consider `C=C1CCCC2(C)CC3(OC)OC(=O)C(C)=C3CC12` (centres undefined), for which the Potency result was “inactive”.

Take `COC1/C=C/C(C)(O)C(SCC(N)C(=O)O)CC(=O)OC(C)C(C)CC/C=C/1C` (centres undefined): the Potency result is “inactive”.

With `C/C=C/C=C/C(O)=C1\C(O)=C(C)C(=O)[C@@]2(C)OC(=O)[C@@](C)(NC(=O)/C=C/C(=O)O)[C@@H]12`, the Potency entry is “inactive”.

As for `C[C@@H]1O[C@@H](O[C@H]2[C@H](O[C@H]3[C@H](O[C@H]4CC[C@@]5(C)C(CC[C@]6(C)C5CC=C5[C@@H]7CC(C)(C)C[C@@H](O)[C@]7(C)CC[C@]56C)[C@@]4(C)CO)O[C@H](C(=O)O)[C@@H](O)[C@@H]3O)OC[C@H](O)[C@@H]2O)[C@H](O)[C@H](O)[C@H]1O` (some centres undefined), the activity change, negative = cytotoxicity is 3.08% [at 9.29 µM].

Take `O=C(O)c1cccc(S(=O)(=O)N2CCc3ccccc3C2)c1`: the Potency result was “inactive”.

Consider `CC(C)=CCC[C@](C)(O)[C@H]1CC[C@]2(C)[C@@H]1[C@H](O)CC1[C@@]3(C)CC[C@H](O)C(C)(C)[C@@H]3[C@@H](O[C@@H]3O[C@H](CO)[C@@H](O)[C@H](O)[C@H]3O[C@@H]3O[C@H](CO)[C@@H](O)[C@H](O)[C@H]3O)C[C@]12C` (some centres undefined), for which the Potency entry was “inactive”.

Regarding `O=C(c1ccc(/C=C/c2n[nH]c3ccccc23)cc1)N1CCNCC1`, the Potency was 6.51 µM (active).

Consider `OCCc1ccc(O[C@@H]2O[C@H](CO)[C@@H](O)[C@H](O)[C@H]2O)cc1`, for which the Potency entry is “inactive”.

`CC(C)c1ccc2c(c1)C(=O)CC1[C@@](C)(C(=O)O)CCC[C@]21C` (some centres undefined): the Potency result is “inactive”.

Consider `O=C(Nc1ccc(Cl)cc1F)c1ccccc1O`, for which the Potency is 7.31 µM (active).

As for `CC(C)c1cc(C(=O)N2CC[C@@H](NC(=O)C3CC3)C2)n[nH]1`, the Potency entry is “inactive”.

Turning to `COC(=O)c1cc(OC)c(O[C@@H]2O[C@@H](C)[C@H](O)[C@@H](O)[C@H]2O)c(OC)c1`, the Potency entry was “inactive”.

With `COc1ccccc1NC(=O)OCC1CCN(C(=O)OC(C)(C)C)CC1`, the Potency result was “inactive”.

`OC/C=C/c1ccc(O[C@@H]2O[C@H](CO)[C@@H](O)[C@H](O)[C@H]2O)cc1`: the Potency entry was “inactive”.

As for `O=C(/C=C/c1cccc(S(=O)(=O)Nc2ccccc2)c1)NO`, the Potency was 2.82 µM (active).

As to `C[C@@H](Oc1cc(-n2cnc3ccc(OC4CCN(C)CC4)cc32)sc1C(N)=O)c1ccccc1C(F)(F)F`, the Potency is 0.206 µM (active).

As for `C[C@H]1Oc2cc(cnc2N)-c2c(nn(C)c2C#N)CN(C)C(=O)c2ccc(F)cc21`, the Potency entry was “inactive”.

As for `CCOC(=O)Nc1cc(-c2ccc(C)c(NS(C)(=O)=O)c2)nn2c(C)nnc12`, the Potency was 14.6 µM (active).

With `CC(O)/C=C/C1(O)C(C)C(O[C@@H]2O[C@H](CO)[C@@H](O)[C@H](O)[C@H]2O)C(O)CC1(C)C` (some centres undefined), the Potency entry is “inactive”.

Consider `CCN(CC)CCN(Cc1ccc(-c2ccc(C(F)(F)F)cc2)cc1)C(=O)Cn1c(SCc2ccc(F)cc2)nc(=O)c2c1CCC2`, for which the Potency was 18.4 µM (active).

On to `C[C@@H]1C[C@@H](O)[C@@]23CO[C@@H](O)[C@@H]2CCC[C@@H]3[C@@]12C[C@@H](c1ccoc1)OC2=O`, for which the Potency result was “inactive”.

On to `CC(=O)O[C@H]1C[C@@]2(C)[C@@H](CC[C@H]3[C@@]4(C)C=CC(=O)[C@@H](C)[C@@H]4[C@H](O)C(=O)[C@@]32C)/C1=C(/CCC=C(C)C)C(=O)O`, for which the Potency result is “inactive”.

As for `C[C@H]1[C@H](O)O[C@@H]2O[C@@]3(C)CC[C@H]4[C@H](C)CC[C@@H]1[C@@]24OO3`, the Potency is 11.6 µM (active).

Regarding `C[C@@H]1C(=O)O[C@H](C)[C@H]1CC(=O)[C@](C)(O)[C@H]1CC[C@@]2(O)C3=CC(=O)[C@@H]4C[C@@H](O)[C@@H](O)C[C@]4(C)C3CC[C@]12C` (some centres undefined), the Potency result was “inactive”.

On to `C=C(CO)C12OC1C1(C)C(=CC2=O)C(O)C(O)CC1C` (centres undefined), for which the Potency result is “inactive”.

As for `COC(=O)c1c(C)cc(OC(=O)c2c(C)cc(OC)cc2OC)cc1O[C@@H]1O[C@H](CO)[C@@H](O)[C@H](O)[C@H]1O`, the Potency result is “inactive”.

As for `C[C@@H]1O[C@@H](O[C@H]2[C@H](OC(=O)[C@]34CCC(C)(C)C[C@H]3C3=CCC5[C@@]6(C)CC[C@H](O[C@@H]7O[C@H](C(=O)O)[C@@H](O)[C@H](O)[C@H]7O[C@@H]7O[C@H](CO)[C@H](O)[C@H](O)[C@H]7O)[C@@](C)(C=O)C6CC[C@@]5(C)[C@]3(C)C[C@H]4O)O[C@H](C)[C@H](O[C@@H]3O[C@H](C)[C@H](O)[C@H](O)[C@H]3O)[C@@H]2O)[C@H](O)[C@H](O)[C@H]1O[C@@H]1OC[C@@H](O)[C@H](O[C@@H]2O[C@H](CO)[C@@H](O)[C@H](O)[C@H]2O)[C@H]1O` (some centres undefined), the outcome was “inactive [at 5.11 µM]”.

Regarding `O=C(/C=C/c1ccc(O)cc1)OC1[C@H](O)CC(O)(C(=O)O)C[C@H]1O` (some centres undefined), the Potency entry was “inactive”.

In the case of `C[C@@H]1O[C@@H](O[C@H]2[C@@H]3C=CO[C@@H](O[C@@H]4O[C@H](CO)[C@@H](O)[C@H](O)[C@H]4O)[C@@H]3[C@@]3(CO)O[C@@H]23)[C@H](OC(=O)/C=C/c2ccc(O)c(O)c2)[C@H](O)[C@H]1O`, the Potency result was “inactive”.

`Cc1cc(C(N)=O)ccc1-n1c(CCC(=O)O)ccc1-c1ccc(-n2ccnc2)cc1`: the Potency entry is “inactive”.

`CN1CCN(Cc2ccc(-c3cnc4[nH]cc(-c5ccc6[nH]ccc6c5)c4c3)cc2)CC1`: the Potency is 7.31 µM (active).

For `C[C@@H]1CCC/C=C/[C@H]2CC(=O)C[C@@H]2[C@@H](O)/C=C/C(=O)O1`, the Potency result is “inactive”.

In the case of `Cc1cc(C)c(CNC(=O)c2cc(-c3ccc(CN4CCOCC4)cc3)cc3c2cnn3C2CCCC2)c(=O)[nH]1`, the Potency result is “inactive”.

As to `Cc1cc(Nc2ccc(NC(=O)c3ccc(Nc4ccnc5ccccc45)cc3)cc2)nc(N)n1`, the Potency result was “inactive”.

Turning to `CC1(C)CCC(C)(C)c2cc(C3(c4ccc(C(=O)O)cc4)OCCO3)ccc21`, the Potency entry was “inactive”.

Turning to `CC(=O)OC1C(=O)C2(C)C(O)CC3OCC3(OC(C)=O)C2C(OC(=O)c2ccccc2)C2(O)CC(OC(=O)C(O)C(NC(=O)c3ccccc3)c3ccccc3)C(C)=C1C2(C)C` (centres undefined), the Potency was 1.3 µM (active).

(Values after PubChem BioAssay (NCATS).)
